# High-throughput results from PubChem BioAssay.
# APOBEC3G inh: APOBEC3G DNA deaminase inhibitors, primary screen, biochemical, fluorescence, single-stranded DNA substrate, uHTS; DNA dC->dU-editing enzyme APOBEC-3G (Homo sapiens), Q9HC16; recombinant A3G, ssDNA deamination FAM/TAMRA fluorescence; inhibition, % at 20 µM; 330,000 compounds, 0.28% hits; AID 493012, 2011;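 active = inhibition of at least 40% at 20 µM, with no more than 30% in the related APOBEC3A deaminase screen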;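 also: plate controls were DMSO wells with A3G for no effect and wells lacking A3G enzyme for full effect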
# Target sequence (Q9HC16 whole entry, looked up): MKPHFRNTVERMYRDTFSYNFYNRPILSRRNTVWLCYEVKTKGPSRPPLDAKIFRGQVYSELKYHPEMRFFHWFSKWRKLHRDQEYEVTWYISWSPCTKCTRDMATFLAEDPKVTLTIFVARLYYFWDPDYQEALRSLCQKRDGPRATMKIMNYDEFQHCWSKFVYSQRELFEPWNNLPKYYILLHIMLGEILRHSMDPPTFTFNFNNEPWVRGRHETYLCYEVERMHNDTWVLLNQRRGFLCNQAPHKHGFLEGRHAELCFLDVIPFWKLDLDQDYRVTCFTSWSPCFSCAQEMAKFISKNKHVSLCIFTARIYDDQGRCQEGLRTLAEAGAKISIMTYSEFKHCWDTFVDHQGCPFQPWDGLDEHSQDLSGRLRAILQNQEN
# A3A deaminase: APOBEC3A ssDNA deaminase inhibitors, primary screen, selectivity assay for APOBEC3G inhibitor project, biochemical, FAM/TAMRA oligo cleavage fluorescence | recombinant A3A, FAM/TAMRA ssDNA deamination fluorescence | inhibition, % at 20 µM | 330,000 compounds, 0.41% hits | AID 493011, 2011;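 active = at least 40% inhibition at 20 µM here, with at most 30% in a related deaminase screen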;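 also: plate controls were A3A with DMSO for no effect and wells lacking A3A enzyme for full effect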
# Target sequence (P31941 whole entry, looked up): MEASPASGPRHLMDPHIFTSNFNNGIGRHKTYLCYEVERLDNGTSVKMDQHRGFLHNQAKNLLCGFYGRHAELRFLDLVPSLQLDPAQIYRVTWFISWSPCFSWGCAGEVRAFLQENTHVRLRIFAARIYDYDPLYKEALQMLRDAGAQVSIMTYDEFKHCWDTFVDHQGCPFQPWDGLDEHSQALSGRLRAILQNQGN
# PfG6PD inh: PfG6PD enzyme inhibitors, primary screen, biochemical, fluorescence intensity, uHTS | glucose-6-phosphate dehydrogenase-6-phosphogluconolactonase (Plasmodium falciparum 3D7) | inhibition, % at 20 µM | PfGluPho enzyme, NADPH resazurin-diaphorase fluorescence | AID 504690, 2011 | 350,000 compounds, 0.78% hits;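 active = inhibition reaching at least a set limit at 20 µM in the primary screen, cut at about 59% in these data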;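 also: 0% = DMSO wells with substrate and 100% = DMSO wells lacking glucose-6-phosphate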
# Cardio protect: cardioprotection against H2O2-induced cell death, primary screen, uHTS, H9c2 cells, ATPLite luminescence. H9c2 cardiomyocytes, H2O2 injury protection, 2 h. protection from H2O2 cell death, % at 20 µM. 360,000 compounds, 0.63% hits. AID 588492, 2011;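 active = compounds giving at least 50% protection of heart cells from peroxide-induced death in the single-dose screen, raw or plate-pattern-corrected value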;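 also: 0% = DMSO wells with peroxide and 100% = DMSO wells without peroxide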
# H9c2 TAG inh: inhibitors of triacylglycerol accumulation, primary screen, cell-based, uHTS, fluorescence, H9c2 | AID 651582, 2012 | 230,000 compounds, 0.66% hits | H9c2 cells, Nile Red lipid (TAG) fluorescence; cells loaded with 200 µM oleic acid | inhibition, % at 12.5 µM;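 active = pattern-corrected inhibition of lipid staining of at least 50% with the nuclear-stain viability signal not falling by more than 50%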;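 also: 0% = DMSO wells and 100% = triacsin C control wells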
# NadD block: inhibitors of S. aureus NadD, primary screen, biochemical, colorimetric, uHTS. Nicotinate-nucleotide adenylyltransferase NadD (Staphylococcus aureus N315). purified NadD enzyme, colorimetric absorbance read-out. AID 602399, 2012. inhibition, % at 20 µM. 360,000 compounds, 0.78% hits; in the data active = inhibition above about 26%
# PfGluPho conf: PfG6PD inhibitors, hit retest, confirmation, biochemical, fluorescence intensity, single concentration; 2,400 compounds, 34% hits; shares compounds with PfG6PD inh; inhibition, % at 20 µM; recombinant PfGluPho, NADPH-diaphorase-resazurin fluorescence;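 active = inhibition of at least 50% at 20 µM in any single replicate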;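 also: 0% = DMSO with substrate and 100% = DMSO lacking glucose-6-phosphate substrate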
# Diaphorase 10uM: diaphorase inhibitors and chemical oxidizers, confirmation, counter-screen for P. falciparum G6PD inhibitor project, biochemical, fluorescence intensity, 10 µM NADPH; inhibition, % at 20 µM; shares compounds with PfG6PD inh; diaphorase-coupled resazurin reduction, NADPH 10 uM; 820 compounds, 39% hits;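 active = average inhibition reaching 50% or more with the compound at 20 µM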;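 also: resorufin red fluorescence formed as diaphorase reduces resazurin using NADPH; 0% = DMSO with enzyme and 100% = DMSO without enzyme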
# Diaph ctr 30uM: diaphorase inhibitors and chemical oxidizers, confirmation, counter-screen for P. falciparum G6PD inhibitor project, biochemical, fluorescence intensity, 30 µM NADPH; AID 504863, 2011; inhibition, % at 20 µM; Diaphorase/resazurin coupled assay, resorufin fluorescence; 820 compounds, 29% hits; shares compounds with PfG6PD inh;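 active = inhibition averaging 50% or more, tested at 20 µM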;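 also: 0% = DMSO with enzyme and 100% = DMSO wells lacking diaphorase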
# An asterisk follows results filed as active; nt = no result shown. Most compounds without a hit are left out; they make up all but 2.9% or so of the library.
SMILES,APOBEC3G inh,A3A deaminase,PfG6PD inh,Cardio protect,H9c2 TAG inh,NadD block,PfGluPho conf,others
O=C(Cc1ccccc1Cl)Nc1cc(S(=O)(=O)N2CCOCC2)ccc1N1CCOCC1,-4,13,0,6,-36,4,nt,
Cc1c(Cl)cnc(NC(=O)COC(=O)/C=C/c2ccco2)c1Cl,7,20,27,5,-11,15,nt,
O=C1C(Nc2ccc(O)cc2)=C/C(=N/S(=O)(=O)c2cccs2)c2ccccc21,nt,nt,114*,-29,125,-6,60*,Diaphorase 10uM=67*;Diaph ctr 30uM=65*
COc1ccc(-n2nc(C(=O)NCC(=O)NCC3COc4ccccc4O3)c3ccccc3c2=O)c(OC)c1 (stereo unspecified),-6,-8,9,7,-8,-2,nt,
C/C(Cn1nnc([N+](=O)[O-])n1)=N\NC(=O)c1cccc(Cl)c1,-8,-3,68*,6,nt,1,59*,Diaphorase 10uM=27;Diaph ctr 30uM=26
CC[n+]1c(/C=C/N(C)c2ccccc2)oc2ccc(Cl)cc21,-6,-2,29,-14,nt,2,nt,
CCOC(=O)c1c(NC(=O)COC(=O)c2ccc(C)s2)sc2c1CC(C)(C)NC2(C)C,-7,-4,14,-20,17,-4,nt,
Cc1cc(C(=O)N2CC=C(c3ccccc3)CC2)c2ccccc2n1,-5,1,-4,-11,48,-2,nt,
COc1ccc(-c2c(=O)n(OCc3ccccc3[N+](=O)[O-])c3ccccc3[n+]2[O-])c(OC)c1,-6,-1,1,-2,-9,-4,nt,
O=S(=O)(Oc1ccccc1/C=N/n1cnnc1)c1ccccc1,-5,-2,96*,4,nt,-6,81*,Diaphorase 10uM=81*;Diaph ctr 30uM=63*
COc1cccc2c1C(=N)c1c(O)c3c(c(O)c1C2=O)CC(O)(C(C)=O)CC3OC1CC(N)C(O)C(C)O1 (stereo unspecified),nt,nt,60*,-3,127,18,20,
O=C1CCCN1C(=O)CSc1nnnn1-c1ccccc1,-3,-1,-11,-1,-3,-1,nt,
CC(=O)N(C1=C(N)C(=O)c2ccccc2C1=O)C(C)C,-2,2,12,-4,-5,0,nt,
O=C(N/N=C/c1cccc(Oc2ccccc2)c1)c1ccccc1Br,-5,-3,89*,-13,nt,-1,32,
O=C(Nc1nc(-c2ccccn2)cs1)c1ccc2c(c1)OCCO2,-4,0,9,-15,10,2,nt,
O=C(NC(=S)Nc1ccccc1N1CCCCC1)c1ccc(-c2cccc([N+](=O)[O-])c2)o1,1,1,-16,-2,-4,18,nt,
O=CNc1ccc2c3c(cccc13)-c1ccccc1-2,nt,nt,104*,-6,-113,-7,18,
Cc1sc2nc(CN3CCN(c4ccc(O)cc4)CC3)[nH]c(=O)c2c1C,32,-3,79*,19,14,11,49,
C#CCOCCOCCOCCNc1nc(N2CCN(C(=O)CCCCCCCCCCNC(=O)[C@H](CCCCN)n3cc(CCO)nn3)CC2)nc(N2CCN(C(=O)CCCCCCCCCCNC(=O)[C@H](CCCCN)n3cc(C[C@@H](C)CC)nn3)CC2)n1,-8,-8,77*,nt,nt,nt,12,
NC(=O)c1ccsc1NC(=O)COC(=O)c1cccnc1Cl,-3,-1,6,9,2,0,nt,
Oc1ccc(/C=N/NC(=S)Nc2cccnc2)c(O)c1O,nt,nt,80*,4,1,21,67*,Diaphorase 10uM=55*;Diaph ctr 30uM=80*
Cc1cc(C)c(S(=O)(=O)/N=C2/C=C(SCC(=O)O)C(=O)c3ccccc32)cc1C,7,-2,106*,-21,-4,48*,95*,Diaphorase 10uM=48;Diaph ctr 30uM=36
Cc1ccc(Nc2cc(C)c(O)c(C)c2)cc1,2,1,107*,-11,9,4,69*,Diaphorase 10uM=62*;Diaph ctr 30uM=28
O=C1SC(SC(=Nc2ccccc2)Nc2ccccc2)C(=O)N1c1ccccc1 (stereo unspecified),-3,0,60*,-1,6,3,19,
O=C1/C(=C\c2ccc(Cl)c(Cl)c2)CN(C(=O)CCN2CCOCC2)C/C1=C/c1ccc(Cl)c(Cl)c1,nt,nt,60*,-20,63*,7,25,
SMILES,APOBEC3G inh,A3A deaminase,PfG6PD inh,Cardio protect,H9c2 TAG inh,NadD block,PfGluPho conf,others
Cc1cccc(-n2c(CNC(=O)c3ccc(S(=O)(=O)N4CCCCC4)cc3)n[nH]c2=S)c1,13,-3,27,-2,nt,-8,nt,
CC1(c2ccccc2)CC(C)(C)N(C(=O)C2CCCO2)c2ccccc21 (stereo unspecified),5,-3,3,4,nt,-3,nt,
Brc1cnc2nc[nH]c2c1,-2,2,14,9,-3,-6,nt,
Cc1cccc(C(=O)Nc2sc3c(c2C(=O)O)CCCC3)c1,-4,-4,80*,-6,nt,-1,53*,Diaphorase 10uM=47;Diaph ctr 30uM=29
COc1ccc2c(c1)CCc1cc(C(=O)N3CCN(c4ccc(N5CCOCC5)nn4)CC3)sc1-2,4,0,77*,28,-8,11,41,
Cc1ccccc1OCc1nc2ccc(S(=O)(=O)N3CCOCC3)cc2[nH]1,34,4,64*,-3,nt,4,28,
COc1ccccc1CCC(=O)Nc1ccc(S(=O)(=O)Nc2nccs2)cc1,-6,-3,-10,1,3,-8,nt,
O=C(NC(Cc1ccccc1)C(=O)N1CCN(c2ccccc2O)CC1)c1ccccc1 (stereo unspecified),-6,-1,12,13,0,5,nt,
CCN(C(=O)COC(=O)CSc1ccc([N+](=O)[O-])cc1)C1CCS(=O)(=O)C1 (stereo unspecified),-7,-4,60*,-5,16,10,1,
CCCCOC(=O)Nc1nnc(Cc2ccc(Cl)cc2)s1,-2,1,5,1,1,-4,nt,
CCOC(=O)/C(=C\c1cccnc1)C(=O)c1cc(C(C)=O)c(Nc2ccccc2)s1,-2,-1,66*,-36,80*,1,20,
O=S1(=O)c2ccc(Br)cc2N2CCC[C@@H]2CN1Cc1ccc(Cl)cc1,nt,nt,63*,-16,-45,-1,7,
Cc1nc2ccccc2c(=O)n1/N=C/c1ccc(O)c(O)c1O,60,66,92*,7,nt,33*,101*,Diaphorase 10uM=97*;Diaph ctr 30uM=96*
